Source: PubChem (several laboratories)
Bead autofluor – compound fluorescence in toxin protease inhibitor counterscreen. compound autofluorescence counterscreen, microsphere flow cytometry; active compounds read high. fluorescence intensity (no concentration beside the values). 360,000 compounds, 3.1% hits; in the data active = fluorescence intensity above about 16000; inconclusive = no clear call, values can overlap the other calls
BoNT-F LC inh – BoNT F light chain protease inhibition; AID 588497; Multiplex microsphere protease cleavage assay, flow cytometry; inhibition, % at 10 µM; 360,000 compounds, 0.22% hits; in the data active = inhibition above about 35%, passing the limit was not always enough; inconclusive = no clear call, values can overlap the other calls
3CLpro inhibitor – SARS-CoV 3CLpro protease inhibition; inhibition, % at 6 µM; AID 1706; P0C6X7; 290,000 compounds, 0.14% hits; recombinant SARS-CoV 3CLpro, quenched FRET peptide cleavage; in the data active = inhibition above about 12%
Anthrax LF inh2 – blocks Bacillus anthracis lethal factor protease | P15917 | multiplex microsphere protease cleavage assay, LF | inhibition, % at 10 µM | 360,000 compounds, 0.12% hits | AID 588501
BoNT-A LC inh2 – BoNT A light chain protease inhibition; inhibition, % at 10 µM; multiplex microsphere protease substrate cleavage, flow cytometry; 360,000 compounds, 0.17% hits
Numbers stand for hits; . = inactive; ? = inconclusive; / = no result given. A selection: hits, their analogues and other compounds. The true share with any hit is near 3.5%. Cut-off read from the data, not from the text of the source, unless noted: active = inhibition above about 30%; inconclusive = no clear call, values can overlap the other calls; inactive = below that.

SMILES | Bead autofluor | BoNT-F LC inh | 3CLpro inhibitor | Anthrax LF inh2 | BoNT-A LC inh2
CSc1ccc(CN2CCN(C(=O)COc3cccc(C)c3)CC2)cc1 | . | . | . | . | .
COc1ccc(Cl)cc1C(=O)Nc1ccc(Br)c(C)n1 | . | . | . | . | .
CCc1ccc(C(=O)NC2CCCCC2)s1 | 20340 | . | . | . | .
CCCCC(=O)Nc1ccc2c(c1)nc(CCNC(=O)c1ccco1)n2C | . | . | . | . | .
CCOC(=O)c1c(NC(=S)Nc2ccccc2)sc2c1CCCCC2 | . | . | . | . | .
O=S(=O)(c1ccc(Br)s1)n1cccn1 | 20761 | . | . | . | ?
c1ccc(-c2ccc(CN3CCN(c4ncccn4)CC3)cc2)cc1 | 16137 | . | . | . | .
COC(=O)COn1c(-n2nc(C)cc2C)nc2ccccc2c1=O | 22312 | . | . | . | .
O=C(NCCc1ccccc1)c1nc2c(nnn2Cc2ccccc2Cl)c(=O)[nH]1 | 16657 | . | . | . | .
O=C(CSc1ncccn1)NCc1ccccc1Cl | 21734 | . | . | . | ?
CC1(OC(=O)C2CCCC2)C(=O)C=C2C=C(c3ccsc3)N(CC3CC3)C=C2C1=O (centres undefined) | . | . | / | . | .
NC(=S)NNc1ccc(Cl)c(Cl)c1 | . | . | . | . | .
COc1ccc(-c2cn[nH]c2N)c(OC)c1 | 17696 | . | . | . | .
COc1ccc(N2C(=O)CCC(C(=O)c3ccccc3)=C2C)cc1 | 19774 | . | . | . | ?
COc1ccccc1Nc1nc(=O)[nH]nc1C | . | . | . | . | .
COc1ccccc1NC(=O)Cn1nc(C(F)(F)F)c2c1CCCC2 | 25001 | . | . | . | .
O=C(Nc1ccc2c(c1)C(=O)N(CC1CCCO1)C2=O)c1ccc(Cl)c(Cl)c1 (centres undefined) | 22241 | . | . | . | ?
Nc1ccccc1C(=O)NNc1ncc(C(F)(F)F)cc1Cl | 22928 | . | . | . | ?
COc1ccc(N(CC(=O)NCc2ccc(Cl)cc2)S(=O)(=O)c2c(C)noc2C)cc1 | . | . | . | . | .
COc1ccc(C(c2sc3nc(C)nn3c2O)N2CCCCC2)cc1 (centres undefined) | . | . | . | . | .
CC1(NC(=O)COc2ccccc2-c2ccccc2)CCS(=O)(=O)C1 (centres undefined) | 16681 | . | . | . | .
CN1CCN(c2nc(-c3ccco3)cc(C(F)(F)F)n2)CC1 | 17518 | . | . | . | .
O=c1[nH]c(SCc2ccccc2Cl)nc2c1CCC2 | 23543 | . | . | . | .
COc1ccc(CC(NC(C)=O)C(=O)N2CCN(C(=O)Nc3ccc(Cl)cc3)CC2)cc1OC (centres undefined) | 22516 | . | . | . | .
CCN(CC)C(=O)CSc1nnc2sc3ccccc3n12 | 19933 | . | . | . | .
SMILES | Bead autofluor | BoNT-F LC inh | 3CLpro inhibitor | Anthrax LF inh2 | BoNT-A LC inh2
CCCOc1ccc(N2C(=O)CC(SC(=NCC)NCC)C2=O)cc1 (centres undefined) | . | . | . | . | .
O=C(Nc1ccc(Cl)c(Cl)c1)Nc1nccs1 | . | . | . | . | .
CCC1Oc2ccc(C)cc2N(CC(=O)NCCCN2CCCCC2CC)C1=O (centres undefined) | 24712 | . | . | . | .
O=C(NC1CCCCC1)C(c1cccnc1)N(C(=O)CCl)c1ccccc1Cl (centres undefined) | . | 38 | . | . | .
O=C(CN1CCN(C(c2ccccc2)c2ccccc2)CC1)N1N=CCC1c1ccccc1 (centres undefined) | . | ? | . | . | .
Cc1ccc(Sc2c([N+](=O)[O-])ncn2C)cc1 | . | . | . | . | .
Cc1ccc(-n2c(N)c(C(N)=O)sc2=S)c(C)c1 | 18506 | . | . | . | .
COCCN(C(=O)COC(=O)CCS(=O)(=O)c1ccccc1)c1c(N)n(Cc2ccccc2)c(=O)[nH]c1=O | . | . | / | . | .
O=C(NCc1ccccc1F)C1CCN(C(=O)NCc2ccccc2)CC1 | 17003 | . | . | . | .
COc1ccc(C(=O)C2CCCN(Cc3cccc4c3OCO4)C2)cc1OC (centres undefined) | . | . | . | . | .
COC(=O)c1ccccc1NC(=O)c1cc(-c2ccco2)on1 | . | . | . | . | .
Cc1ccc(CCN2CC(C(=O)N3CCN(c4ccc(F)cc4)CC3)CC2=O)cc1 (centres undefined) | 20552 | . | . | . | .
COc1ccccc1NCC(=O)N/N=C/c1cccnc1 | 23032 | . | . | . | .
COc1ccccc1C(=O)NC(C)C(c1cccs1)N1CCN(C)CC1 (centres undefined) | 23363 | . | . | . | .
O=C(CNC(=O)c1ccccc1F)NC1CC1 | 19571 | . | . | . | ?
O=C(NC1CCCCC1)C1CCN(C(=O)NCc2ccccc2)CC1 | 16321 | . | . | . | .
Cn1c(CN2CCCC2)nc2cc(NC(=O)C3CCCCC3)ccc21 | 17014 | . | . | . | .
O=C(Nc1ccc2nc(-c3ccco3)c(-c3ccco3)nc2c1)N1CCN(c2ccccn2)CC1 | . | . | . | . | 41
COc1cccc(CCNC(=O)CCc2nnc(-c3ccc4c(c3)OCO4)o2)c1 | . | . | . | . | .
COc1ccc(N2CCN(C(=O)Cc3ccc(-n4c(=O)[nH]c5ccccc5c4=O)cc3)CC2)cc1 | . | . | . | . | .
COc1ccccc1CN1C[C@@H]2C[C@@H](c3ccc(C)c(C)c3)N3CCC[C@@]23C1=O | . | . | . | . | .
COc1ccccc1CN1CCN(C(CC(C)C)c2nnnn2Cc2cccs2)CC1 (centres undefined) | . | . | / | . | .
CC(C)(C)n1ncc2c(=O)n(CC(=O)N3CCc4ccccc43)cnc21 | . | . | . | . | .
Cc1cc(-c2ccccc2)nc(N/N=C/c2ccco2)n1 | 24412 | . | . | . | .
CC(C)CC(NC(=O)c1cccs1)c1nnc(SCc2ccc(Cl)c(Cl)c2)n1C (centres undefined) | . | . | . | . | .
SMILES | Bead autofluor | BoNT-F LC inh | 3CLpro inhibitor | Anthrax LF inh2 | BoNT-A LC inh2
CCOC(=O)N1CCN(C(=O)COc2ccc3c(c2)C(=O)CC(C)(C)O3)CC1 | . | . | . | . | .
COc1ccc(NC(=O)C2CCCN2C(=O)Nc2ccccc2)cc1OC (centres undefined) | . | . | . | . | .
O=C(Nc1ccc(F)cc1)Nc1ccccc1C(=O)NCCN1CCNC1=O | / | / | . | / | /
Cc1ncc[nH]1 | . | . | / | . | .
O=C(OC1CCN(c2ncc(C(F)(F)F)cc2Cl)CC1)c1cccc(C(F)(F)F)c1 | . | . | . | . | .
CCCC(=O)Nc1ccc(NC(=S)NC(=O)c2ccccc2[N+](=O)[O-])cc1 | . | . | . | . | .
COc1cccc(CN(C)C(=O)C2CCN(S(=O)(=O)c3ccc(C)cc3)CC2)c1OC | . | . | / | . | .
CCCCNC(=O)C(=O)N/N=C/c1ccc(OCc2ccccc2)cc1 | . | . | . | . | .
Cc1sc2cc3c(c(C(=O)c4ccccc4)[n+]2c1C)-c1cccc2cccc-3c12 | / | / | . | / | /
COC(=O)Nc1sc2c(c1C(=O)NCc1ccco1)CCCC2 | 17349 | . | . | . | .
O=C(NCCCN=C1NS(=O)(=O)c2ccccc21)c1ccc(S(=O)(=O)N2CCOCC2)cc1 | . | . | . | . | .
